Test results reported in PubChem BioAssay AID624490 (Broad Institute, 2012).
Measured potencies and affinities stand elsewhere. Active and inactive are the calls of the source.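 How the source made its calls: active means compounds whose fitted half-maximal drop in cell ATP occurs at no more than twice the top tested dose; inconclusive means flat moderate signal drop, or unreliable curve fit; inactive means the rest.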

Assay: viability loss in MITF-independent A375 cells – cell-based, CellTiter-Glo luminescence, dry powder, set 7, counter-screen for MITF inhibitor project, dose response (AID 624490)
Settings: ATP luminescence (CellTiter-Glo), 24 h; series mostly up to 35 µM

| Structure (SMILES) | outcome |
| --- | --- |
| NC1=C(NS(=O)(=O)c2ccc(Br)s2)C(=O)c2ccccc2C1=O | inactive |
| O=C1C(Nc2ccccc2)=C(c2ccccc2)C(=O)c2ccccc21 | inactive |
| NC1=C(NS(=O)(=O)c2ccc(Br)cc2)C(=O)c2ccccc2C1=O | inactive |
